Test results published in the supplement of paper PMC11417369.
± gives the standard deviation of the averaged measurements. Whole data set: some 25,000 sequences, median “ln(normalized median fluorescence intensity)” near 10, cut for the highest 2% near 12. This excerpt belongs to a sample that is enriched for the highest values.

What follows are sequences tested on PfAP2-G AP2 domain (GST-tagged) (assay: gcPBM binding intensity (ln(normalized median fluorescence intensity)); higher = stronger DNA binding).
Procedure, shortened: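 GST-fused DNA-binding domains of P. falciparum, expressed in E. coli, were applied at about 25 μg on average for 1 h to an Agilent 4 × 180k array of primer-extended double-stranded 36-bp intergenic genomic probes and negative controls. Binding intensity is the highest Masliner-normalised natural-log median intensity across replicate spots of either probe orientation, measured with Alexa488 anti-GST antibody and a 488 nm scan.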
“ACATATTAATTATAAAGTACATATATATATATATAT [XGTACX_site4540]” was tested, and the “gcPBM binding intensity (ln)” value was 11.3 ± 0.79. “GTATATTTTTAAAGGTGTACTTTTTTTTTTTTTTTT [XGTACX_site721]” was tested, and the “gcPBM binding intensity (ln)” value was 11.8 ± 1.1. With “ATATATGTATATATGTACATGAATATATAAAGAAAA [CACACA_negctrl_site315]” the “gcPBM binding intensity (ln)” value was 11.1 ± 0.67. For “TATTATAATATTTATACACACATAATTTTGATAAAT [CACACA_site583]”, the “gcPBM binding intensity (ln)” value was 9.95 ± 0.16. “TCCTTAAAATATGGTTGTACGTACATCCTAGGTGTT [XGTACX_site7068]” was tested, and the “gcPBM binding intensity (ln)” value was 11.7 ± 0.97. “TTTTTTTTTTTTTACACACACAAAATATTATCTGTA [CACACA_site5378]” was tested, and the “gcPBM binding intensity (ln)” value was 9.83 ± 0.42. “TTTTTTTTTCCCGTAAATATTGAGACAACCATAATG [CACACA_negctrl_site41]” was tested, and the “gcPBM binding intensity (ln)” value was 10.6 ± 0.54. In the case of “ATAGAACAGAAAAGGCGTACAATAATATGTAAACAA [XGTACX_site2828]”, the “gcPBM binding intensity (ln)” value is reported as 11.8 ± 1.1. “TTATTTCTACCTTTTTGTACACATTATTATGAAACC [XGTACX_site5325]” was tested, and the “gcPBM binding intensity (ln)” value was 11.3 ± 0.81. With “AGGTCATACATAAAATGTACATATATATAAATATAT [XGTACX_site7147]” the “gcPBM binding intensity (ln)” value was 10.9 ± 0.54. For “ATAAAAATAAATAAATGTACATATATATATATATAT [XGTACX_site1277]”, the “gcPBM binding intensity (ln)” value was 11.1 ± 0.58. In the case of “TATATTTAACATACTTTTTTTTTTTTTTTTTTTTTT [CACACA_negctrl_site938]”, the “gcPBM binding intensity (ln)” value is reported as 10.9 ± 0.45. “AAAATTAAAATACGTACACACCTTATCTTTTTGGCT [CACACA_site4311]” was tested, and the “gcPBM binding intensity (ln)” value was 11.7 ± 1.1. For “ATGCATATAACTACGTGTACAAATATACACAAATAC [XGTACX_site8811]”, the “gcPBM binding intensity (ln)” value was 11.4 ± 0.86. With “TATATTATAGGTTGTGTACACATATTATATAGTACT [CACACA_site4583]” the “gcPBM binding intensity (ln)” value was 11.6 ± 0.88. For “AGTTTATATTATTAAAGTACATATATATATTCTTAA [XGTACX_site3164]”, the “gcPBM binding intensity (ln)” value was 11.1 ± 0.76. For “TCATAGTATAAACACACACACACACCCATATATATA [CACACA_site8512]”, the “gcPBM binding intensity (ln)” value was 10.2 ± 0.3. With “ATAATAAGAAAAAAAAAAAAAAAAAAAAAAAAAAAA [TGCATGCA_negctrl_site377]” the “gcPBM binding intensity (ln)” value was 9.59 ± 0.58. With “TAATGTAATACATATTGTACACATACATATATATTT [XGTACX_site7531]” the “gcPBM binding intensity (ln)” value was 11.2 ± 0.71. For “TGTACAAATATGTACACACACACATATATATATATA [CACACA_site584]”, the “gcPBM binding intensity (ln)” value was 11.4 ± 0.91. With “ACATATAATATAAAGTGTACAAGAAAATAAAAATAA [XGTACX_site1273]” the “gcPBM binding intensity (ln)” value was 11.3 ± 0.77. In the case of “TTTTTGTTTTTTTTGTGTACTTATCAAATATATATA [XGTACX_site7273]”, the “gcPBM binding intensity (ln)” value is reported as 11.6 ± 0.83. With “AAAAAAAAAAAAAAAAGTACACATAATTGTATATGT [XGTACX_site6339]” the “gcPBM binding intensity (ln)” value was 11.7 ± 0.75. In the case of “GAATACACCACGCACACACACTTGAGAAAAAATAAA [CACACA_site7747]”, the “gcPBM binding intensity (ln)” value is reported as 10.6 ± 0.56. “TTATATTTATTTATTTGTACATATTTTTTTTTATAT [XGTACX_site1669]” was tested, and the “gcPBM binding intensity (ln)” value was 11.2 ± 0.67. In the case of “GTTATTCTTAATTTTTGTACACATTTTTATATTATT [XGTACX_site7227]”, the “gcPBM binding intensity (ln)” value is reported as 11.4 ± 0.7. In the case of “TGTATATACATAAAGTGTACGTATATTTATATATAT [XGTACX_site4320]”, the “gcPBM binding intensity (ln)” value is reported as 11.6 ± 0.98. “AAAAAAAAAAAAAAAAGTACAGACGTCAAAAAAAAA [XGTACX_site4817]” was tested, and the “gcPBM binding intensity (ln)” value was 11.6 ± 0.76. In the case of “ATAATAATATTGTGTACACAATAATTTGTCAAATCA [CACACA_site6019]”, the “gcPBM binding intensity (ln)” value is reported as 11.7 ± 0.86. With “AAATAAATCTTATGCACACAAATAATTAATTAAACA [CACACA_site1693]” the “gcPBM binding intensity (ln)” value was 10.06 ± 0.014. In the case of “ACTATTATTAAAAATTGTACTTTCTATAAATTTTTT [XGTACX_site7825]”, the “gcPBM binding intensity (ln)” value is reported as 11.1 ± 0.62. “AACATATACACGAACACACACACATATAAATAAATA [CACACA_site6380]” was tested, and the “gcPBM binding intensity (ln)” value was 10.3 ± 0.37. For “AATTATATATTATCATGTACAAATATAGTAATACAA [XGTACX_site6845]”, the “gcPBM binding intensity (ln)” value was 10.7 ± 0.4. “AAAAAATAATTGAAGTGTACGTACAATGATTTTACT [XGTACX_site7663]” was tested, and the “gcPBM binding intensity (ln)” value was 11.8 ± 1.1. In the case of “TTTTTTATGAGGTGGTGTACTTTTTTTTTTTTCTTT [XGTACX_site8550]”, the “gcPBM binding intensity (ln)” value is reported as 11.7 ± 0.97. In the case of “AATATAAATAAAAAATTGATTTCTTTAAAAAGGTAT [CACACA_negctrl_site1038]”, the “gcPBM binding intensity (ln)” value is reported as 9.67 ± 0.18. With “TAAAATTTTTTATTCACACAAATATAGTTATATATA [CACACA_site5348]” the “gcPBM binding intensity (ln)” value was 9.81 ± 0.16. In the case of “ATTGTTTATATTGATTGTACTCATTTTTTTTTTATT [XGTACX_site1946]”, the “gcPBM binding intensity (ln)” value is reported as 11.5 ± 0.99. With “TAAAAATATATGTATACACACATATATATATATATA [CACACA_site3951]” the “gcPBM binding intensity (ln)” value was 10 ± 0.38. With “AATTTTTGTATTTTTAGTACTTAATTTCAAAATAAC [XGTACX_site4234]” the “gcPBM binding intensity (ln)” value was 11.2 ± 0.6. In the case of “TTAATCTTTCCTACATGTACACACAGAAAAAAAAAA [XGTACX_site5213]”, the “gcPBM binding intensity (ln)” value is reported as 11.5 ± 1. In the case of “TGTATTATTAATATTTGTACGTAATAATAAAAACAT [XGTACX_site3716]”, the “gcPBM binding intensity (ln)” value is reported as 11.5 ± 1. For “TAAGTCATATAAATGTGTACATAAAAAAAAAAAATG [XGTACX_site1645]”, the “gcPBM binding intensity (ln)” value was 11.6 ± 1. For “ATATATATATATATATGTACGTACTCAGTTATGCCT [XGTACX_site453]”, the “gcPBM binding intensity (ln)” value was 11.7 ± 1.2. With “TTTATATGTATTAAGTGTACACATATAATGTGTTTT [XGTACX_site4890]” the “gcPBM binding intensity (ln)” value was 11.6 ± 0.87.
